NS1 inh – influenza NS1 inhibition. Potency, µM (titrated, usually from 46.1 µM), inactives show at the highest dose activity, positive = more growth. 0.4% of 270,000 active; calls by dose curve; also: actives are rising curves; nearly all actives have a fitted effect of over 50% in size
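Compounds were scored for reversing the slow growth caused by influenza A NS1 in S. cerevisiae, measured by optical density at 600 nm. Assay medium contained 2% galactose at pH 6.0; NS1-free yeast of the same strain were the positive control.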
AmpC inh detg – AmpC beta-lactamase inhibition with detergent present. AID 485294. P00811. AmpC hydrolysis of nitrocefin, absorbance 480 nm, 0.01% Triton. 0.041% of 370,000 active. Potency, µM (highest dose often 114 µM), for the others: at the top dose activity change, negative = inhibition, usual class: inhibitors;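 also: 0% = no-compound wells and -100% = no-enzyme wells; nearly all actives have a fitted effect of over 25% in size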
Target sequence (P00811 whole entry, looked up): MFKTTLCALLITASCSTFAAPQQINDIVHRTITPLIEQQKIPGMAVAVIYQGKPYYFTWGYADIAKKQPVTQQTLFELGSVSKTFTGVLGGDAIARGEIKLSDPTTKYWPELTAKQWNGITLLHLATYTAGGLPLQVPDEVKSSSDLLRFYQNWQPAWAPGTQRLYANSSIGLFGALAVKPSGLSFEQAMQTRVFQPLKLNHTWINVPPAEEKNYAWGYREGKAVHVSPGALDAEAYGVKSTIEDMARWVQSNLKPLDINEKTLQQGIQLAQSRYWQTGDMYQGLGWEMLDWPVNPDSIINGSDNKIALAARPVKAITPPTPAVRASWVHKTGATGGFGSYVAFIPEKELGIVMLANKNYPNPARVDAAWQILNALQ
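20 mM phosphate pH 7.0 + 0.01% (detergent screen) or 0.0001% Triton X-100; 5.3 nM AmpC reagent; cpd preinc 15 min RT; nitrocefin (800 uM stock) to start; A480 q20 s × 4 min; Activity was normalised to no-enzyme and no-compound control wells.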
AmpC inh no detg – inhibitors of E. coli AmpC beta-lactamase without detergent | P00811 | 0.52% of 330,000 active | AmpC nitrocefin hydrolysis, absorbance 480 nm, 0.0001% Triton | Potency, µM (series often up to 57.1 µM), for inactives: top-dose activity change, negative = inhibition, actives largely listed as inhibitors;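 also: plate controls were no compound for no effect and no enzyme for full effect; nearly all actives have a fitted effect of over 20% in size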
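AmpC (5.3 nM in the dispensed reagent) in 20 mM phosphate pH 7.0 with 0.01% (detergent screen) or 0.0001% Triton X-100 was preincubated with compounds for 15 min at room temperature. Nitrocefin was then added from an 800 uM solution, and hydrolysis was followed at 480 nm.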
SARS PLP yeast – blocks SARS-CoV papain-like protease in a yeast assay; S. cerevisiae expressing SARS-CoV PLpro, growth rescue; Potency, µM (top dose mostly 32.9 µM), for inactives: at the top dose activity, positive = growth rescue, most hits filed as activators; 0.19% of 330,000 active; AID 485353; calls by dose curve; also: 0% is about no effect; nearly all actives have a fitted effect of over 55% in size
AMA1 RON2 block – disrupts binding of P. falciparum AMA1 to RON2. 0.2% of 360,000 active. AlphaScreen AMA1-biotinylated RON2 peptide binding. Potency, µM (titrated, usually from 58.2 µM), for the others: top-dose activity change, negative = inhibition, most hits filed as inhibitors;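 also: 0% = vehicle wells and -100% = peptide control; nearly all actives have a fitted effect of over 45% in size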
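AMA1 (3D7) with his tag at 25 nM final met compounds first, then biotinylated RON2 peptide at 25 nM; detection used donor plus acceptor beads, 10 µg/mL apiece, read by AlphaScreen after 30 min at room temperature.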
Active calls of the source: *; ? = inconclusive; · = not tested or not shown; [ ] = remark or other dose. Shown are actives, neighbours in structure and some others; about 0.99% of the full set was active somewhere. Unless noted, calls follow the shape of the dose curve; as a rule, active = well fitted curve in the direction sought with a large enough effect; inconclusive = small, poorly fitted or top-dose-only effect, or another doubt; inactive = no such curve, though single readings can be large; an effect the other way counts as inactive or inconclusive. Potency is read from the fitted curve at half-maximal effect.

SMILES	NS1 inh	AmpC inh detg	AmpC inh no detg	SARS PLP yeast	AMA1 RON2 block
COc1cccc(N2CC(NC(=O)c3cccc(OC)c3OC)CC2=O)c1 (stereo not given)	·	2%	·	·	·
COC(=O)c1ccc(NC(=O)CSc2nccn2Cc2ccc(Cl)cc2)cc1	·	4%	·	·	·
CC[C@H](C)[C@H]1O[C@]2(CC[C@@H]1C)C[C@@H]1C[C@@H](CC=C(C)[C@@H](O[C@H]3C[C@H](OC)[C@@H](O[C@H]4C[C@H](OC)[C@@H](O)[C@H](C)O4)[C@H](C)O3)[C@@H](C)C=CC=C3CO[C@@H]4[C@H](O)C(C)=C[C@@H](C(=O)O1)[C@]34O)O2	·	·	·	·	-6%
Oc1cc2c(cc1O)[C@H]1c3ccc(O)c(O)c3OC[C@@]1(O)C2	·	0%	-16%	-2%	32µM*
COc1ccccc1CNC(=O)Cc1csc2nc(-c3ccc(Cl)cc3)cn12	·	4%	·	·	·
CN1\C(=C/C=C/C=C/C=[N+](C)C)C(C)(C)c2ccccc21	·	4%	-42%	-9%	22µM*
COc1ccc(S(=O)(=O)/N=C2\C=C(Nc3ccc(O)cc3)C(=O)c3ccccc32)cc1	0%	?	-35%	-1%	18µM*
COc1ccc(N2CCN(c3ncnc4scc(-c5ccc(F)cc5)c34)CC2)cc1	-5%	?	3%	-9%	13µM*
Cc1ccc(C)c(NC(=O)CN(C)C(=O)c2ccc3[nH]c4c(c3c2)CC(C)CC4)c1 (stereo not given)	·	-5%	61%	-5%	-14%
Cc1ccc(-c2[nH]ncc2/C=N/n2c(COc3ccccc3C)nc3ccccc3c2=O)cc1	13%	-9%	8.9µM*	6%	26%
CCN=c1scc(C)n1/N=C/c1ccc(O)c(O)c1O	-14%	-3%	10µM*	-5%	?
O=C(OCC(=O)N1CCN(C(=O)c2ccco2)CC1)c1cc(-c2ccco2)nc2ccccc12	22%	?	20%	-8%	21µM*
CCOCCc1nn2c(=O)cc(COC(=O)c3ccccc3NC(=O)c3ccccc3F)nc2s1	·	13%	·	·	·
CC(C)CC(=O)Nc1ccc2nc(SCC(=O)N3CCc4ccccc43)sc2c1	·	0%	·	·	·
Cc1cc(C(=O)N2CC(C)CC(C)C2)n(-c2ccccc2)n1 (stereo not given)	-12%	?	8.9µM*	0%	18%
COc1cccc(OCC(=O)NCCS(=O)(=O)N2CCN(c3ccccc3F)CC2)c1	·	1%	·	·	·
O=S1(=O)C=C(SCc2ccc(Cl)c(Cl)c2)Nc2ccccc21	-4%	1%	18µM*	8%	0%
CCOC(=O)c1c(C)c(C(=O)NCc2ccc(Cl)cc2)c(C)n1CC	·	-1%	·	·	·
CCN(CC)c1ccc2c(c1)CCCN2	4%	-1%	-16%	13µM*	·
CCOC(=O)C1=C(CN2CCN(c3ccc(Cl)cc3)CC2)NC(=O)NC1c1ccc(F)cc1 (stereo not given)	·	0%	·	·	·
CCC(=O)C1=C(c2ccc(F)cc2)N(C(=O)CC)n2cnnc2S1	·	8%	·	·	·
CN1C[C@H](C(=O)N[C@@]2(C)O[C@@]3(O)[C@H]4CCCN4C(=O)[C@@H](Cc4ccccc4)N3C2=O)C=C2c3cccc4[nH]cc(c34)C[C@@H]21	16%	·	·	·	·
CCOC(=O)Cn1c(=O)oc2cc(S(=O)(=O)NCCc3ccc(C)cc3)ccc21	-10%	?	10µM*	6%	5%
O=C(Nc1ccccc1)c1cccc(S(=O)(=O)N2CCCCC2)c1	-4%	-1%	-15%	-3%	15%
O=C(O)/C(=C\c1cccc(F)c1)c1ccc(S(=O)(=O)N2CCCC2)s1	·	1%	-14%	1%	-8%[11.6 µM]
SMILES	NS1 inh	AmpC inh detg	AmpC inh no detg	SARS PLP yeast	AMA1 RON2 block
Cc1nn(CC(=O)N2CCC(C)CC2)c(=O)c2cc3occc3n12	·	26%	·	·	·
CCOc1ccc(N(CC)S(=O)(=O)c2cc(Br)cc3c2N(C(C)=O)C(C)C3)cc1 (stereo not given)	·	4%	·	·	·
COc1ccc(-c2cn3c(n2)sc2cc(C(=O)Nc4ccc(C)c(C)c4)ccc23)cc1	·	14%	·	·	·
CN(c1ccccc1)S(=O)(=O)c1cccc(NC(=O)c2ccc(=O)[nH]n2)c1	·	·	2µM*	2%	-14%
Cc1ccc(Nc2nnc(SC/C(O)=C(\C#N)c3nc4ccccc4[nH]3)s2)c(C)c1	8%	-6%	-22%	-2%	96%
Cc1ccc(C2CC(=O)C=C(O)C2)cc1 (stereo not given)	?	-14%	14µM*	-4%	-7%

Assay outcomes from PubChem.
